Shown are actives, neighbours in structure and some others; about 10% of the full set was active somewhere.
ELG1 repair inh – blocks ELG1-dependent DNA repair in HEK293T cells | HEK293T ELG1-luciferase reporter, luminescence, 16 h; DNA damage induced by 5-fluorouridine | Potency, µM (top dose mostly 46.1 µM), without a hit: at the top dose activity change, negative = inhibition, hits mostly inhibitors | 330,000 compounds, 2.3% hits | AID 504467; note: % is set by controls: 0 for no effect and ±100 for the full control effect; nearly all actives have a fitted effect of over 55% in size
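Luminescence from the luciferase reporter, measured 30 min after ONE-Glo reagent at room temperature, was the read-out. Beforehand, 2,000 cells per well were exposed for 16 hr at 37 °C to 5-fluorouridine together with compound or vehicle.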
SW480 rereplic – induces DNA re-replication in SW480 colon adenocarcinoma cells. AID 624297. SW480 DNA re-replication, Hoechst DNA content imaging, 48 h. 340,000 compounds, 1.8% hits. Potency, µM (doses to about 46.1 µM), for inactives: at the top dose re-replication activation, actives largely listed as activators; note: % of control where 0% means no effect; nearly all actives have a fitted effect of over 55% in size
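DNA re-replication was detected as more nuclei of elevated Hoechst intensity after 48 hr exposure to compound (23 nL pinned per well of 250 cells).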
MCF10A rerep – DNA re-replication induction in MCF 10a cells; MCF 10A DNA re-replication, Hoechst nuclear intensity, 48 h; Potency, µM (top dose mostly 46.1 µM), for inactives: at the top dose activity, positive = re-replication, most hits filed as activators; 350,000 compounds, 2.9% hits; AID 624296; note: % of control where 0% means no effect; nearly all actives have a fitted effect of over 50% in size
RORg inh – blocks mouse ROR gamma transcriptional activity. 310,000 compounds, 5.4% hits. P51450. Drosophila S2 Gal4-RORgamma UAS-luciferase reporter, 20 h. Potency, µM (series often up to 53.6 µM), without a hit: at the highest dose activity change, negative = inhibition, usual class: inhibitors; note: % is set by controls: 0 for no effect and ±100 for the full control effect; nearly all actives have a fitted effect of over 60% in size
Target sequence (P51450 whole entry, looked up, the tested form may be a part): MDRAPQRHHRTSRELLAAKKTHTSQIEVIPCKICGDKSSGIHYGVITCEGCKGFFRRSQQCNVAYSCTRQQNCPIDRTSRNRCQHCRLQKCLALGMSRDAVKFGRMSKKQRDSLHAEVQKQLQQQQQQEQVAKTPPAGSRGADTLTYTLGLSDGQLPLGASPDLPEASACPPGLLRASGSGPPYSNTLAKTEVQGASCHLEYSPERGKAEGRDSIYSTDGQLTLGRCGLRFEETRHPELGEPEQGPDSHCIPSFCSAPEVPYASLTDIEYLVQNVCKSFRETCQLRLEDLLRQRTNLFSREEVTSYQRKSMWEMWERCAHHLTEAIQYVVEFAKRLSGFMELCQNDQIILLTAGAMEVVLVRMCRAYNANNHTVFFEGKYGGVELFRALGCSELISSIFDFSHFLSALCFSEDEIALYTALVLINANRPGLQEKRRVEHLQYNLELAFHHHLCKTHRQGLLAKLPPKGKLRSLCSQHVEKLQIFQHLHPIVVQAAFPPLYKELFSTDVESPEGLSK
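Luciferase reporter read in Schneider cells carrying Gal4-RORγ (mouse) and UAS-Photinus luciferase; cells given compound 1 h before 700 uM copper sulfate induction, then incubated 20 h at ambient temperature.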
Gal4-VP16 FLuc – inhibits Gal4-VP16 luciferase reporter, ROR gamma counter-screen; Drosophila S2 Gal4-VP16 UAS-luciferase, luminescence, 20 h; Potency, µM (highest dose often 53.6 µM), inactives show top-dose activity, negative = inhibition, most hits filed as inhibitors; 310,000 compounds, 3.5% hits; AID 2546;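 note: Gal4-VP16 expression switched on by copper sulfate through the metallothionein promoter; % is set by controls: 0 for no effect and ±100 for the full control effect; nearly all actives have a fitted effect of over 50% in size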
* hit, by the source's call; ? = inconclusive; · = not tested or not shown; ! = a repeat was not active; [ ] = remark or other dose. Calls come from the whole dose curve; as a rule, active = well fitted curve in the direction sought with a large enough effect; inconclusive = small, poorly fitted or top-dose-only effect, or another doubt; inactive = no such curve, though single readings can be large; an effect the other way counts as inactive or inconclusive. Potency is the fitted concentration of half-maximal effect.

SMILES	ELG1 repair inh	SW480 rereplic	MCF10A rerep	RORg inh	Gal4-VP16 FLuc
O=C1NC(=S)N/C1=C\c1ccc(N2CCOCC2)cc1	?	18µM*	?	15%	4%
CC(C)(C)CC(C)(C)c1ccc(O)c(Cc2ccc(Cl)cc2Cl)c1	·	3%	30µM*!	?	?
CCS(=O)(=O)N1CCC(C(=O)NC2CCCCC2)CC1	9%	-5%	?	-20%	0%
CCOc1cc(N2CCOCC2)c(OCC)cc1NC(=O)c1nc2nc(C)cc(C)n2n1	7.9µM*	-2%	2%	3%	-10%
CCC1C(c2ccccc2)N(C)C(c2ccccc2)CC1(O)c1ccccc1 (stereo not given)	-10%	?	?	-19%	5%
CCC1(c2ccc(Cl)cc2)NC(=O)N(Cc2ccc(C(=O)OC)cc2)C1=O (stereo not given)	21µM*	0%	1%	42%	-16%
Cc1cc(C)n(-c2ccc3cccc(NS(C)(=O)=O)c3n2)n1	-12%	?	?	4.5µM*	?
NS(=O)(=O)c1ccc(CCNC(=O)c2cc([N+](=O)[O-])ccc2N2CCCCC2)cc1	?	-6%	10%	9%	2%
CC(=O)NC(C)c1cc(Cl)c2cccnc2c1O (stereo not given)	?	?	3.3µM*	·	·
NNC(=O)c1nc(-c2cccc(-n3cccc3)c2)no1	?	-65%	?	?	-14%
O=C(c1ccc(Cl)cc1)c1ccc(OCC(=O)N2CCOCC2)cc1	0%	-1%	9%	?	11µM*
CCn1c(O)c(N=NC(=S)NCC2CCCO2)c2ccccc21 (stereo not given)	0%	3%	-3%	0.28µM*	1.8µM*
CCN1C[C@@H]2[C@@H]3C(=O)N(C)C(=O)[C@@H]3[C@](C)(C1=O)N2C(=O)c1ccc(C(F)(F)F)cc1	·	-31%	26%	·	·
Cc1cccc(/C=N/n2c(-c3cc(-c4ccccc4)n[nH]3)n[nH]c2=S)c1	?	-5%	?	7.9µM*	?
O=C(Nc1ccccn1)C(=O)Nc1ccccn1	?	-13%	-3%	10µM*	13µM*
COc1ccc(N=C2NN=C(c3ccc4c(c3)OCCO4)CS2)cc1	14%	13%[9.22 µM]	8%	6%	24%
Cc1ccc(N2CC(C(=O)NCCC3=CCCCC3)CC2=O)cc1 (stereo not given)	2%	-13%	12%	·	·
O=C(Nc1ccc(F)cc1)c1ccc(S(=O)(=O)N2CCOCC2)o1	16µM*	-11%	-6%	34%	-16%
Cc1ccc(-c2csc3nc[nH]c(=S)c23)cc1	?	?	?	0.025µM*	0.014µM*
COC(=O)CSc1nnc(CNc2ccc(OC)cc2)n1C	1%	2%	-3%	-3%[10 µM]	6%
COc1cccc2[nH]c3c(N4CCN(Cc5ccc6c(c5)OCO6)CC4)ncnc3c12	23µM*	·	·	28%	-3%
OCC[C@@H]1C[C@H](O)[C@@H](O)[C@@]2(Cc3ccccc3O2)O1	-5%	-6%	9%	25%	-2%
COc1cc(CCC(=O)Nc2nnc(C)s2)cc(OC)c1OC	3%	6.5µM*	10µM*	12%	-4%
CCn1cc(C(=O)N(C)CC(OC)OC)c(=O)c2cc(S(=O)(=O)N3CCOCC3)ccc21	1%	3%	1%	-3%	2%
CCS(=O)(=O)Nc1ccc(C2=NN(C(=O)c3ccco3)C(c3cccs3)C2)cc1 (stereo not given)	0%	-5%	?	?	9%
SMILES	ELG1 repair inh	SW480 rereplic	MCF10A rerep	RORg inh	Gal4-VP16 FLuc
CCN(CC(=O)NC1CCS(=O)(=O)C1)c1nc(-c2ccccc2)nc2ccccc12 (stereo not given)	13µM*	-6%	6%	?	0%
C=CCNC(=S)NNC(=O)C(CCCC)CC(C)O (stereo not given)	7%	-5%	1%	-29%	-5%
Cc1ccccc1C(=O)Nc1cccc(C(=O)N/N=C/c2cc(Cl)cc([N+](=O)[O-])c2O)c1	?	?	-8%	1.1µM*	2.5µM*
C[n+]1ccc(C(=O)N/N=C/c2ccco2)cc1	17%	-62%	-16%	-1%	-8%
O=C(CCc1nc2ccccc2c(=O)[nH]1)Nc1ccc(F)cc1	?	-6%	15%	25%	-10%
CC(c1ccccc1)C(CC(=O)O)C(=O)Nc1ccc(Cl)c(Cl)c1 (stereo not given)	-1%	-5%	-2%	-2%	-1%
CC(=O)Nc1ccc(S(=O)(=O)N2CCN(S(=O)(=O)N3CCC(C)CC3)CC2)cc1	-10%	13%	-10%	-17%	-25%
CCOC(=O)c1cc(-c2ccc(C#N)cc2)nc2c1c(C)nn2CCC#N	?	-6%	3%	0%	-12%
CC(Oc1ccccc1)C(=O)Nc1nc(-c2ccccn2)cs1 (stereo not given)	?	-437%	?	·	·
O=C(NC(=S)Nc1cccc(NC(=O)c2ccc(Cl)cc2Cl)c1)c1cccs1	-33%	-4%	11%	20µM*	11µM*
COc1ccc(C(=O)Nc2nnc(S(=O)(=O)N(C)Cc3ccccc3)s2)cc1	10%	?	8%	5%	5%
O=C(NCc1cccc(Cl)c1)c1ccc2ccccc2n1	4%	-2%	12%	-23%	-6%
c1cc(-c2sc(-c3ccncc3)c(-c3ccncc3)c2-c2ccncc2)ccn1	18µM*	14%	-6%	-31%	-17%
O=C(/C=C/c1ccco1)Nc1ccccc1N1CCOCC1	-6%	14%	7%	43%	?
Cc1cc(C)cc(N(C(=O)CNC(=O)c2cccs2)C(C(=O)NC2CCCC2)c2cccnc2)c1 (stereo not given)	-7%	0%	21µM*	22%	-5%
CN1CCN(C(c2cccnc2)c2ccc3cccnc3c2O)CC1 (stereo not given)	-4%	1%	8%	2%	-5%
COC(=O)c1cc2occc2n1CC(=O)Nc1ccc(OC)c(OC)c1OC	7%	-3%	4%	-16%	-2%
C/C(=N\NC(=O)c1c(Cl)cnn1C)c1ccc(NC(=O)c2ccc(Br)o2)cc1	0%	?	?	-45%	-19%
COc1ccc(N=C(C)C2=C(O)c3ccccc3C2=O)cc1	?	16%	15%	-41%	?
Cc1ccc2nc3c(cc2c1)CN(Cc1ccco1)C(=NCC1CCCO1)S3 (stereo not given)	?	?	16%	?	-3%[0.365 µM]
O=c1ccn(C2CCCO2)c(=O)[nH]1 (stereo not given)	·	-4%	-4%	·	·
COC(=O)c1cc2c(-c3ccccc3)cc3ccccn3c-2c1C(=O)OC	23µM*	3%	?	4%	4%
O=C(CSc1nnc(-c2ccccn2)o1)Nc1ccc(F)cc1	?	-4%	-40%	11%	24%
Cc1sc2ncnc(SCC(=O)NNC(=O)COc3cccc4ccccc34)c2c1C	-3%	?	23µM*	26%	-9%
CCn1c(SCC(=O)Nc2oc(C)c3c(C)n[nH]c(=O)c23)nc2sc(C)c(C)c2c1=O	7%	-11%	-2%	·	·

Source: PubChem
